# Experimental data taken from PubChem BioAssay (NCI).
# Compounds without any hit were thinned out: in the full panel of roughly 83,000, 20% have a hit.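 Single-concentration screen, 48 h exposure, 96-well plates. Endpoint: percent growth. Below 10 = active.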 Calls of active or inactive are those of the source.
# Tests used:
# Assay in all cases: NCI-60 one-dose screen, 48 h (100 = growth as untreated, 0 = no growth, -100 = all killed)
# Settings in all cases: 10 µM unless noted
# T-47D breast = test system: T-47D breast
# BT-549 breast = test system: BT-549 breast
# MDA-MB-435 melanoma = test system: MDA-MB-435 melanoma
# SW-620 colon = test system: SW-620 colon
# HCT-116 colon = test system: HCT-116 colon
# HCC-2998 colon = test system: HCC-2998 colon
# KM12 colon = test system: KM12 colon
# MCF7 breast = test system: MCF7 breast
Compound,growth (T-47D breast),growth (BT-549 breast),growth (MDA-MB-435 melanoma),growth (SW-620 colon),growth (HCT-116 colon),growth (HCC-2998 colon),growth (KM12 colon),growth (MCF7 breast)
O=S(=O)(NCCNc1nccc(-c2c(-c3cccc(F)c3)nc3occn23)n1)c1ccc(C(F)(F)F)cc1,61.9% (inactive),106% (inactive),76.3% (inactive),101% (inactive),76.5% (inactive),125% (inactive),92% (inactive),
CCn1cc(-c2ccnc(NCCNS(=O)(=O)c3cccc4ccccc34)c2)c(-c2cccc(O)c2)n1,85.9% (inactive),109% (inactive),96.1% (inactive),118% (inactive),87.3% (inactive),122% (inactive),99.1% (inactive),
O=C(Nc1cccc(C2=NCCN2)c1)c1cccc(C(=O)Nc2cccc(C3=NCCN3)c2)c1,96.7% (inactive),110% (inactive),98.8% (inactive),98.2% (inactive),,107% (inactive),101% (inactive),88.4% (inactive)
O=[N+]([O-])c1cccc(/C=C/c2ccc3ccccc3n2)c1,79.5% (inactive),73.7% (inactive),79.8% (inactive),85.5% (inactive),,81% (inactive),82.7% (inactive),
Cc1ccc(S(=O)(=O)Nc2ccccc2)cc1N,101% (inactive),49.5% (inactive),92.6% (inactive),99.7% (inactive),,,107% (inactive),91.8% (inactive)
C=C(C)[C@@H]1CC[C@]2(C)[C@H](C(=O)C=C3[C@@H]4C[C@](C)(C(=O)N5CCN(C)CC5)CC[C@]4(C)CC[C@]32C)[C@@]1(C)CCC#N,-40.5% [100 µM] (active),-73.3% [100 µM] (active),-81% [100 µM] (active),-80% [100 µM] (active),,-94% [100 µM] (active),-80.2% [100 µM] (active),-71.1% [100 µM] (active)
COc1ccc(N(c2nc(-c3ccc([N+](=O)[O-])cc3)cs2)C(C)C)cc1,53.4% (inactive),97% (inactive),89% (inactive),88.1% (inactive),76.3% (inactive),101% (inactive),75.7% (inactive),
CCN1c2ccccc2C(Cl)(c2ccc(N(C)C)cc2)c2ccccc21,54.9% (inactive),62.1% (inactive),,12.2% (inactive),17.5% (inactive),78% (inactive),21.9% (inactive),76.2% (inactive)
CC(C)[C@H]1CCC2=C3CC[C@]45OC(=O)[C@@]6(CCC(C)(C)C[C@H]64)CC[C@@]5(C)[C@]3(C)CC[C@@]21C,53.9% [100 µM] (inactive),82.1% [100 µM] (inactive),78.5% [100 µM] (inactive),78.7% [100 µM] (inactive),,97.9% [100 µM] (inactive),76% [100 µM] (inactive),61.2% [100 µM] (inactive)
CC(C)C1=NOC(=O)C1=Cc1cn(-c2ccco2)nc1-c1ccccc1,49% (inactive),116% (inactive),91.9% (inactive),84% (inactive),58.2% (inactive),101% (inactive),85.2% (inactive),
C=C(C)[C@@H]1CC[C@]2(C(N)=O)CC[C@]3(C)[C@H](CC[C@@H]4[C@@]5(C)C/C(=C/c6cccnc6)[C@H](O)C(C)(C)[C@@H]5CC[C@]43C)[C@@H]12,16.1% [100 µM] (inactive),26.6% [100 µM] (inactive),,18.8% [100 µM] (inactive),7.1% [100 µM] (active),19.5% [100 µM] (inactive),14.2% [100 µM] (inactive),11.3% [100 µM] (inactive)
CCc1ccc(NC(=O)N[C@@H](Cc2cc(F)cc(F)c2)C(=O)N[C@@H]2C(=O)N3C[C@H](O)C[C@H]3C(=O)N3CCOC[C@H]3C(=O)N[C@@H](C)C(=O)N3C[C@H](C)C[C@H]3C(=O)O[C@H]2C)cc1,18.2% (inactive),11.3% (inactive),,48.5% (inactive),13.7% (inactive),32.1% (inactive),42.7% (inactive),24.1% (inactive)
Cn1cc(-c2noc(C(=O)c3cn(C)c4ncc(Br)cc34)n2)c2ccccc21,99.7% (inactive),98% (inactive),,96.5% (inactive),99.6% (inactive),108% (inactive),96.7% (inactive),90.5% (inactive)
Cc1cc(NN=C(c2ccc(O)cc2)c2ccc(O)cc2)c([N+](=O)[O-])cc1[N+](=O)[O-],33.1% (inactive),90.8% (inactive),,71.4% (inactive),28.6% (inactive),61.9% (inactive),37.7% (inactive),32% (inactive)
COc1cc(NN=C(c2ccc(O)cc2)c2ccc(O)cc2)c([N+](=O)[O-])cc1[N+](=O)[O-],-10.1% (active),111% (inactive),,98.9% (inactive),1.31% (active),2.63% (active),73.2% (inactive),1.9% (active)
O=C(Nc1ccc(F)cc1)c1ccccc1,104% (inactive),84.8% (inactive),,101% (inactive),103% (inactive),109% (inactive),104% (inactive),96% (inactive)
Cn1cc(-c2nnc(-c3cn(C)c4ncc(Br)cc34)s2)c2cc(Br)ccc21,67.6% (inactive),96.2% (inactive),,96.4% (inactive),96.4% (inactive),103% (inactive),94.6% (inactive),74.1% (inactive)
Ic1ccc2[nH]cc(SSc3c[nH]c4ccc(I)cc34)c2c1,26.7% (inactive),31.5% (inactive),,39.4% (inactive),,4.84% (active),6.3% (active),-29.4% (active)
COc1cc2c(c(Br)c1N)-c1cc(Br)c(N)cc1C2=O,18.4% (inactive),77.9% (inactive),,75.3% (inactive),62.9% (inactive),52.1% (inactive),66.6% (inactive),3.68% (active)
O=C1/C(=C\c2cccn2Cc2ccccc2)c2ccccc2N1c1c(Cl)cccc1Cl,-35.7% (active),81% (inactive),,85.7% (inactive),27.1% (inactive),22.1% (inactive),4.07% (active),6.23% (active)
O=C(Nc1cccc2ccccc12)c1cc2ccccc2cc1O,14.4% (inactive),11.6% (inactive),,16.6% (inactive),7.65% (active),27.7% (inactive),10.2% (inactive),8.7% (active)
Cc1cc2c(C(C)C)c(O)c(O)c(C=NCc3ccoc3)c2c(O)c1-c1c(C)cc2c(C(C)C)c(O)c(O)c(C=NCc3ccco3)c2c1O,33.5% (inactive),,67.1% (inactive),24.6% (inactive),20.7% (inactive),35.5% (inactive),19.4% (inactive),22.4% (inactive)
CN(C)C(=S)Sc1ccc([N+](=O)[O-])cc1[N+](=O)[O-],-34.7% (active),,44.4% (inactive),-63.1% (active),-54.4% (active),88.9% (inactive),49.1% (inactive),0.536% (active)
O=[N+]([O-])c1cccc(N=NNc2cccc([N+](=O)[O-])c2)c1,76.3% (inactive),101% (inactive),,91.7% (inactive),114% (inactive),104% (inactive),95.2% (inactive),65.3% (inactive)
O=C(Oc1ccc(Cl)cc1[N+](=O)[O-])Oc1ccc(Cl)cc1[N+](=O)[O-],115% (inactive),119% (inactive),,109% (inactive),113% (inactive),108% (inactive),106% (inactive),103% (inactive)
O=c1[nH]c(CN2CCN(c3cccc(Cl)c3)CC2)nc2cc(Cl)ccc12,75.9% (inactive),110% (inactive),,99.2% (inactive),,96.2% (inactive),99% (inactive),86.2% (inactive)
O=C1COCCN1c1ccc(NCc2cn(Cc3cccc4ccccc34)c3ccccc23)cc1,43.1% (inactive),,98% (inactive),83% (inactive),39.3% (inactive),103% (inactive),96.5% (inactive),63.4% (inactive)
C[C@H]1[C@H](C)CC[C@]2(C(=O)N3CCN(C)CC3)CC[C@]3(C)C(=CC[C@@H]4[C@@]5(C)C/C(=C/c6ccco6)C(=O)C(C)(C)[C@@H]5CC[C@]43C)[C@H]12,20.3% [100 µM] (inactive),50.8% [100 µM] (inactive),,39.9% [100 µM] (inactive),19% [100 µM] (inactive),38.2% [100 µM] (inactive),35.7% [100 µM] (inactive),23.9% [100 µM] (inactive)
CC1(C)C(=O)/C(=C\c2ccco2)C[C@]2(C)[C@H]3CC=C4[C@@H]5C[C@](C)(C(=O)O)CC[C@]5(C)CC[C@@]4(C)[C@]3(C)CC[C@@H]12,-8.17% [100 µM] (active),-62.6% [100 µM] (active),,-63.6% [100 µM] (active),-67% [100 µM] (active),-90.1% [100 µM] (active),-77.5% [100 µM] (active),-43.1% [100 µM] (active)
